Data from PubChem BioAssay.
Activity calls are given as the source filed them.

Assays:
[1] = A549 cell viability effects, profiling panel, calcein-AM fluorescence, 48 h, basal (AID 1162); conditions: higher = more signal
[2] = adipocyte viability effects, profiling panel, cell-based, 3T3-L1 adipocytes, calcein-AM fluorescence, 48 h, basal (AID 1163); conditions: 3T3-L1 adipocytes viability, higher = more signal
[3] = HepG2 cell viability effects, profiling panel, calcein-AM fluorescence, 48 h, basal (AID 1164); conditions: higher = more signal
[4] = MM1S cell viability effects, profiling panel, calcein-AM fluorescence, 48 h, basal (AID 1165); conditions: higher = more signal;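 further: viability of MM1S multiple myeloma cells under basal unstimulated conditions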
[5] = basal RPMI8226 viability, no added stimulus, profiling panel, cell-based, calcein-AM fluorescence, 48 h, PK04 Diversity Set (AID 1166); conditions: RPMI8226 myeloma viability, higher = more signal;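 further: cells grown under basal conditions without added stimulus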
[6] = basal HepG2 mitochondrial membrane potential changes, profiling panel, cell-based, JC-1 fluorescence, 24 h, 100 nL compound (AID 1167); conditions: higher = more signal
[7] = basal 3T3-L1 adipocyte mitochondrial potential changes, profiling panel, cell-based, JC-1 fluorescence, 3T3-L1 adipocytes, 24 h, 100 nL compound (AID 1168); conditions: JC-1 mitochondrial fluorescence, higher = more signal, called active from +8 up or from −8 down
[8] = basal RPMI8226 mitochondrial membrane potential changes, profiling panel, cell-based, JC-1 fluorescence, 24 h, 100 nL compound (AID 1169); conditions: RPMI8226 myeloma, JC-1 mitochondrial potential fluorescence, higher = more signal
[9] = basal MM1S mitochondrial membrane potential changes, profiling panel, cell-based, JC-1 fluorescence, 24 h, 100 nL compound (AID 1170); conditions: higher = more signal
[10] = A549 lung cancer cell viability effects, profiling panel, resazurin fluorescence, 24 h, PK04 Diversity Set (AID 1171); conditions: higher = more signal, called active from +8 up or from −8 down
Further: test concentration not given here.

| SMILES | z-score [1] | z-score [2] | z-score [3] | z-score [4] | z-score [5] | z-score [6] | z-score [7] | z-score [8] | z-score [9] | z-score [10] |
| --- | --- | --- | --- | --- | --- | --- | --- | --- | --- | --- |
| CCOC(=O)C[C@H]1[C@H](OC(=O)c2ccc(C(=O)c3ccccc3)cc2)[C@@H](NC(=O)c2ccccc2)c2cc(OCCCO)ccc2N1C(=O)c1ccc2ccccc2n1 | 0.29 | -0.356 | 0.74 | 0.294 | -0.465 | 1 | 1.76 (inactive) | -0.517 | -0.386 | -0.142 (inactive) |
| CCCC[C@H]1OB(O)C[C@H]2C1=C(COC)Cn1c(=O)n(-c3ccccc3)c(=O)n12 | 0.0913 | -0.21 | -0.136 | -1.16 | -0.657 | 0.0213 | -0.199 (inactive) | 0.454 | -0.73 | 0.921 (inactive) |
| COCC(=C=CC[C@@H](O)c1cccc(OCCO)c1)C[C@@H](O)c1ccccn1 | 0.492 | -0.0288 | -0.112 | 0.265 | -0.51 | 0.00274 | 0.613 (inactive) | 0.00702 | -0.0149 | 0.391 (inactive) |
| COCCOC(=O)N1C(=O)[C@@]2(c3ccccc31)[C@H](C(=O)N1CCc3cc(OC)c(OC)cc3C1)[C@H]1C(=O)O[C@H](c3ccccc3)[C@H](c3ccccc3)N1[C@@H]2c1ccc(OCCO)cc1 | 1.23 | 1.48 | 0.852 | -1.1 | 0.494 | 0.384 | 0.139 (inactive) | -0.618 | -0.483 | 0.779 (inactive) |
| Cc1ccc(S[C@]2(C(=O)NC3CC3)CC(=O)N(Cc3ccccc3)[C@@H]2c2ccc(CO)cc2I)cc1 | 2.11 | 0.388 | 0.935 | -1.99 | -2.06 | 1.55 | 0.679 (inactive) | -0.525 | -1.26 | 0.618 (inactive) |
| Cc1nc2cc(Br)ccc2c(=O)o1 | 0.504 | 0.703 | 0.368 | 0.729 | 0.834 | 1.37 | 0.499 (inactive) | 0.649 | 0.392 | 0.235 (inactive) |
| CN(C)C(=O)[C@@]1(CCS(=O)(=O)c2ccccc2)COC(c2ccc(OCCCO)cc2)=N1 | -0.245 | -0.0285 | -1.28 | -2.08 | -2.36 | -1.09 | -0.0809 (inactive) | -0.476 | -1.49 | -2.54 (inactive) |
| CCCC[C@@H]1C[C@H]1[C@@H](NC(=O)C(C)(C)C)c1ccc(C(F)(F)F)cc1 | -1.63 | 0.434 | -1.6 | -2.43 | -3.05 | -0.754 | -1.64 (inactive) | -0.204 | -1.8 | 0.419 (inactive) |
| CC(C)C[C@@H]1NC(=O)[C@@H]2C[C@H](C(=O)NCc3ccc(F)cc3)[C@H](c3cccc(OCCO)c3)N2C1=O | 1.21 | -0.613 | 0.259 | 1.04 | 0.828 | 1.9 | 0.0605 (inactive) | -0.0212 | -0.657 | 0.234 (inactive) |
| C[N+](C)(C)CCCC[C@@H]1NC(=O)[C@H]2C[C@@H](C(=O)NCCCCCCNC(=O)CS)[C@@H](c3cccc(OCCO)c3)N2C1=O | -1.42 | -0.132 | -0.153 | 0.0157 | -0.682 | 0.325 | 0.0973 (inactive) | -0.277 | -0.326 | -0.257 (inactive) |
| COC(=O)[C@@]1(Cc2ccccc2)[C@H]2c3cc(C(=O)N(C)C)n(Cc4ccsc4Br)c3C[C@H]2CN1C(=O)c1ccccc1 | 0.209 | -1.34 | 0.369 | -1.13 | -1.34 | 1.17 | 0.332 (inactive) | -0.776 | -2 | -2.34 (inactive) |
| C=C[C@H](CO)NS(=O)(=O)c1ccc(Br)cc1 | 1.52 | 0.131 | 1.34 | -0.328 | -0.451 | 0.63 | 0.489 (inactive) | 0.3 | 0.525 | 0.204 (inactive) |
| O=C1C2C=CC(C(O)Cc3ccccc3)N(n3cnnc3)C2C(=O)N1Cc1ccccc1 (stereo not given) | -0.182 | 0.549 | -0.065 | -0.304 | -1.11 | -0.532 | -0.533 (inactive) | 0.395 | 1.24 | -1.29 (inactive) |
| O=C1c2ccccc2[C@](Cc2ccccc2I)(C(=O)NCCN2CCOCC2)[C@H](c2ccc(CO)cc2)N1C1CCCCC1 | 0.668 | 0.195 | 1.52 | -0.196 | -1.22 | 1.36 | -1.01 (inactive) | -0.385 | -0.96 | -0.112 (inactive) |
| COCCOC(=O)N1C(=O)[C@@]2(c3cc(C#CCCO)ccc31)[C@H](C(N)=O)[C@H]1C(=O)O[C@H](c3ccccc3)[C@H](c3ccccc3)N1[C@@H]2c1ccc(O)cc1 | -0.272 | 0.24 | -0.05 | 0.0119 | -1.2 | -0.537 | -0.142 (inactive) | -0.105 | 0.0477 | -0.3 (inactive) |
| CC(C)N1C(=O)C[C@@](C(=O)NCC(F)(F)F)(c2ccc([N+](=O)[O-])cc2)[C@H]1c1ccc(CO)cc1 | 1.41 | 1.13 | -0.0704 | -0.464 | -1.66 | 0.868 | -0.502 (inactive) | -0.564 | -1.51 | 0.201 (inactive) |
| COCCOC(=O)N1C(=O)[C@@]2(c3cc(C#CCC(C(=O)OC)C(=O)OC)ccc31)[C@H](C(=O)Nc1nc3ccccc3s1)[C@H]1C(=O)O[C@H](c3ccccc3)[C@H](c3ccccc3)N1[C@@H]2c1ccccc1OCCO | 1.84 | 0.6 | 1.31 | -0.139 | 0.199 | -2.23 | 0.803 (inactive) | -0.859 | -1.19 | -0.454 (inactive) |
| O=C1O[C@@H](c2ccccc2)[C@@H](c2ccccc2)N2[C@@H](c3ccccc3OCCO)[C@]3(C(=O)Nc4ccccc43)[C@@H](C(=O)Nc3nc4ccccc4s3)[C@H]12 | -2.12 | 1.18 | -1.98 | -3.17 | -4.44 | -2.85 | 3.87 (inactive) | -1.3 | -1.54 | -1.52 (inactive) |
| CC(C)=CCN[C@H](CO)c1ccccc1 | -0.11 | 1.93 | -0.0885 | -1.22 | -1.9 | -0.416 | 0.476 (inactive) | -0.0908 | 0.559 | -0.278 (inactive) |
| C[C@H]1C2[C@H](Cc3ccccc3)NC(=O)[C@]23C(=O)N[C@H](Cc2ccccc2)C(=O)N2CCC[C@H]2C(=O)NC/C=C\C/C=C/C3[C@@H]2O[C@]12C (stereo not given in full) | 1.4 | 0.993 | 0.445 | 0.0625 | -0.0608 | 0.725 | 0.736 (inactive) | -0.243 | -0.634 | 0.559 (inactive) |
| COC(=O)C(CC#Cc1ccc2c(c1)[C@]1(C(=O)N2)[C@H](c2ccc(OCCO)cc2)N2[C@H](c3ccccc3)[C@H](c3ccccc3)OC(=O)[C@H]2[C@@H]1C(=O)N1CCc2cc(OC)c(OC)cc2C1)C(=O)OC | 0.442 | 1.16 | 0.578 | -0.952 | -0.578 | -0.156 | -0.0627 (inactive) | -0.929 | -1.11 | 0.161 (inactive) |
| NC(=O)NCC#Cc1ccc2c(c1)[C@]1(C(=O)N2)[C@H](c2ccccc2OCCO)N2[C@H](c3ccccc3)[C@H](c3ccccc3)OC(=O)[C@H]2[C@@H]1C(=O)Nc1nc2ccccc2s1 | 0.334 | 0.226 | -0.126 | 0.0225 | -0.048 | -2.78 | 2.99 (inactive) | -0.885 | -1.73 | 0.659 (inactive) |
| COCCCNC(=O)[C@]1(CCC(=O)OC(C)(C)C)N=C(c2ccc(OCCCO)cc2)O[C@@H]1c1ccccc1CN=[N+]=[N-] | -0.651 | -0.579 | -0.421 | -0.658 | 0.338 | -0.255 | -0.2 (inactive) | -0.315 | -0.272 | 0.743 (inactive) |
| CC(C)C[C@@H]1NC(=O)[C@@H]2C[C@H](C(=O)O)[C@H](c3cccc(OCCO)c3)N2C1=O | 0.196 | 0.237 | -0.404 | 0.101 | -0.57 | 0.555 | -0.531 (inactive) | 0.719 | 0.897 | 0.0499 (inactive) |
| O=C(c1ccccc1)N1C(=O)[C@@]2(Cc3ccccc31)N=C(c1ccc(OCCCO)cc1)O[C@H]2c1ccccc1 | -1.31 | 0.668 | -1.58 | -3.54 | -4.36 | 0.157 | 0.479 (inactive) | -1.19 | -2.17 | -1.62 (inactive) |
| COCCOC(=O)N1C(=O)[C@@]2(c3ccccc31)[C@H](c1ccc(O)cc1)N1[C@H](c3ccccc3)[C@H](c3ccccc3)OC(=O)[C@H]1[C@@H]2C(=O)Nc1nc2ccccc2s1 | 0.982 | 0.267 | 0.818 | -1.49 | -2.22 | -3.87 | -1.17 (inactive) | -0.883 | -1.21 | 0.185 (inactive) |
| CN(C)CCCCCCNC(=O)[C@H]1C[C@H]2C(=O)N[C@@H](CCCCN)C(=O)N2[C@H]1c1cccc(OCCO)c1 | -0.214 | 0.414 | -0.458 | -0.371 | -0.497 | 0.272 | 0.587 (inactive) | -0.636 | 0.358 | -0.0439 (inactive) |
| [N-]=[N+]=NCc1ccccc1C[C@]1(C(=O)N2CCCCC2)N=C(c2ccc(OCCCO)cc2)O[C@H]1c1ccccc1N=[N+]=[N-] | -1.27 | 1.03 | -0.454 | -2.18 | -3.48 | 0.345 | -0.187 (inactive) | -1.16 | -1.07 | -0.6 (inactive) |
